# PubChem BioAssay
# Activity calls are given as the source filed them.
# Assays:
# [1] = test system: Plasmodium falciparum Sir2 (PF13_0152, Sir2A); experiment: Plasmodium falciparum Sir2A binding compounds – biochemical, small-molecule microarray, 635 nm fluorescence, primary screen (AID 1098); details: fluorescence 635 nm, higher = more signal;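 note: score merges spot fluorescence intensity with its signal-to-noise ratio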
# [2] = probe aDKK1 binding to arrayed compounds – biochemical, biotinylated probe, 635/667 nm fluorescence, primary screen (AID 1099); details: small-molecule microarray, higher = more signal;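 note: score merges 667nm spot fluorescence with signal to noise across triplicate slides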
# [3] = probe aCHRDL2 binding to arrayed compounds – biochemical, biotinylated probe, 635/667 nm fluorescence, primary screen (AID 1100); details: small-molecule microarray, higher = more signal
# [4] = change in splice reporter luminescence, either direction, cell-based, HEK293, spliceosome inhibition project, primary screen (AID 1101); details: HEK293 splicing luciferase reporter, 24 h, higher = more signal, called active from +8 up or from −8 down;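 note: HEK293 cells carrying a splicing-competent luciferase reporter gene; test concentration not given here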
# [5] = target: Fibroblast growth factor 10 (Homo sapiens) (UniProt O15520); experiment: compounds binding fibroblast growth factor 10 – biochemical, small-molecule microarray, 635 nm fluorescence, primary screen (AID 1102); details: FGF10 binding, fluorescence 635 nm, higher = more signal
# Chain of Fibroblast growth factor 10 (Homo sapiens) (O15520 whole entry, looked up): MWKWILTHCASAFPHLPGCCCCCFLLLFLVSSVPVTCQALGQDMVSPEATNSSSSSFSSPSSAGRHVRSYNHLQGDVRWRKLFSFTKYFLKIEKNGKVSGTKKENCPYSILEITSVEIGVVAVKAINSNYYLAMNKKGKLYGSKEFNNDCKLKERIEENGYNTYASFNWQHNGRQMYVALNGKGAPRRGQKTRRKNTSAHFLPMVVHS
# [6] = test system: glycogen synthase kinase-3 (GSK3A per assay name; protocol says GSK3B); experiment: compounds binding glycogen synthase kinase-3 – biochemical, small-molecule microarray, 635 nm fluorescence, GSK3A, primary screen (AID 1103); details: fluorescence 635 nm, higher = more signal; note: the record names both GSK3A and GSK3B
# [7] = target: Epidermal growth factor receptor (Homo sapiens) (UniProt P00533); experiment: compounds binding epidermal growth factor receptor – biochemical, small-molecule microarray, 635 nm fluorescence, primary screen (AID 1104); details: EGFR binding, higher = more signal;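 note: score merges 667 nm emission intensity with spot signal to noise over triplicate slides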
# Chain of Epidermal growth factor receptor (Homo sapiens) (P00533 whole entry, looked up): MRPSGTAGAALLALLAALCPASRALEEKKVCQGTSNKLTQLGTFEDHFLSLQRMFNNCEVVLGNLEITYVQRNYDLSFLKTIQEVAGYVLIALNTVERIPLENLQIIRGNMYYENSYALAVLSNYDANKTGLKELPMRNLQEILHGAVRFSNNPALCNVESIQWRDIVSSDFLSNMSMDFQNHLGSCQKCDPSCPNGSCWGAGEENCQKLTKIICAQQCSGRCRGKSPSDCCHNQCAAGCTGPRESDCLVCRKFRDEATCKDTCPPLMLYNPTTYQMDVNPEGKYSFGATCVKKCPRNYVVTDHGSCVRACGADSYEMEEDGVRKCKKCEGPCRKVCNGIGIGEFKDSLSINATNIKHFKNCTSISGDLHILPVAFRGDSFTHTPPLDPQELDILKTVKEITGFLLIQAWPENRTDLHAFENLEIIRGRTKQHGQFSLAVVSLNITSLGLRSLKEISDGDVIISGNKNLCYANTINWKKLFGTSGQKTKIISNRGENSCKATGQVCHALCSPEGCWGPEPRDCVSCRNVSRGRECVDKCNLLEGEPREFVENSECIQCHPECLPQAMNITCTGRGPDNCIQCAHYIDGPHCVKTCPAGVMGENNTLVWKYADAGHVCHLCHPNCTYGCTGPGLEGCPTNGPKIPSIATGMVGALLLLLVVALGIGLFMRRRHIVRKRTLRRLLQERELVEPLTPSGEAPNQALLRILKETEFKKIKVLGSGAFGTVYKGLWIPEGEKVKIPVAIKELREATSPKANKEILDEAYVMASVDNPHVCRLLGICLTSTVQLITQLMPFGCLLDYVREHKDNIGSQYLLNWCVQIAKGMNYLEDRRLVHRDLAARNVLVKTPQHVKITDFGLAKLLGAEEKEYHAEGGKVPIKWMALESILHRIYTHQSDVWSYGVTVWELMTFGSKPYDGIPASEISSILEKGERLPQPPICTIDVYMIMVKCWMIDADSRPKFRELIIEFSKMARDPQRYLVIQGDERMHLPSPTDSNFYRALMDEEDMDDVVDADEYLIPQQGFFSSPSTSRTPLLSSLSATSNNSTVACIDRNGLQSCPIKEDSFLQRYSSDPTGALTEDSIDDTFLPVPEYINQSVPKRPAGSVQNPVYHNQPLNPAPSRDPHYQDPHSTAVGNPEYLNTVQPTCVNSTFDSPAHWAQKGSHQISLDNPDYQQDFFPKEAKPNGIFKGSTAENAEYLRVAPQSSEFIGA
# [8] = target: Follistatin-related protein 3 (Homo sapiens) (UniProt O95633); experiment: compounds binding follistatin-related protein 3 – biochemical, small-molecule microarray, 635 nm fluorescence, primary screen (AID 1105); details: FSTL3 binding, higher = more signal;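 note: score merges emission near 667 nm and signal to noise per printed spot across three slides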
# Chain of Follistatin-related protein 3 (Homo sapiens) (O95633 whole entry, looked up): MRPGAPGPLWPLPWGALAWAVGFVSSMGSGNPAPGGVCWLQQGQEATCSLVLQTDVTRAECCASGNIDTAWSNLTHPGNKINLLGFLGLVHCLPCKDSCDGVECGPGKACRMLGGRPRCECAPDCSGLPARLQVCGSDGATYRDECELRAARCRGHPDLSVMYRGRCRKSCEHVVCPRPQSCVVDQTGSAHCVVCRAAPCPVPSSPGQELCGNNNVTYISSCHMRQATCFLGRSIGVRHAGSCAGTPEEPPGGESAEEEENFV
# [9] = target: Dickkopf-related protein 1 (Homo sapiens) (UniProt O94907); experiment: small molecules binding DKK1 protein – biochemical, small-molecule microarray, 635 nm fluorescence scan, primary screen (AID 1106); details: higher = more signal;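 note: score merges emission near 667 nm with signal to noise over three replicate slides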
# Chain of Dickkopf-related protein 1 (Homo sapiens) (O94907 whole entry, looked up): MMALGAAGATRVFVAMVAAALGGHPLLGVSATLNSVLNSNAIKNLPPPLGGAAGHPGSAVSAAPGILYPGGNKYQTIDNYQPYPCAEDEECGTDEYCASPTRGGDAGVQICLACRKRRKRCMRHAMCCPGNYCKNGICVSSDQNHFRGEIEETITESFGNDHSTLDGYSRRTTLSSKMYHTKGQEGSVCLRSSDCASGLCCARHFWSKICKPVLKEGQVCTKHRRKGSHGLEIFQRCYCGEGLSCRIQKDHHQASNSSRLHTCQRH
# [10] = test system: Inhibin beta A chain (activin A); experiment: small molecules binding activin A – biochemical, small-molecule microarray, 635 nm fluorescence scan, primary screen (AID 1107); details: INHBA, higher = more signal;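 note: mouse activin A protein probed at 4.33 µg/mL on printed slides; score merges bound-protein fluorescence near 667 nm with spot signal-to-noise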
# [11] = test system: Human papillomavirus type 1a protein E7 (residues 44-93); experiment: small molecules binding HPV E7 44-93 – biochemical, small-molecule microarray, residues 44-93, 635 nm fluorescence, primary screen (AID 1108); details: fluorescence 635 nm, higher = more signal;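 note: E7 fragment applied at 1 µg/mL in TBST for 1 h at 4 C; score combines spot fluorescence with its signal to noise ratio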
# [12] = hepatitis C replication reporter changes, two-sided – Huh7 cells, luciferase reporter, HCV replication inhibitor project, primary screen (AID 1109); details: Huh7 HCV replicon luciferase reporter, 48 h; higher = more signal;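 note: huh7 hepatoma cells harbouring a luciferase neomycin HCV replicon reporter; luciferase luminescence as measure of HCV replicon replication; test concentration not given here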
# [13] = target: Left-right determination factor 2 (Homo sapiens) (UniProt O00292); experiment: small molecules binding LEFTY2 protein – biochemical, small-molecule microarray, 635 nm fluorescence scan, primary screen (AID 1110); details: higher = more signal
# Chain of Left-right determination factor 2 (Homo sapiens) (O00292 whole entry, looked up): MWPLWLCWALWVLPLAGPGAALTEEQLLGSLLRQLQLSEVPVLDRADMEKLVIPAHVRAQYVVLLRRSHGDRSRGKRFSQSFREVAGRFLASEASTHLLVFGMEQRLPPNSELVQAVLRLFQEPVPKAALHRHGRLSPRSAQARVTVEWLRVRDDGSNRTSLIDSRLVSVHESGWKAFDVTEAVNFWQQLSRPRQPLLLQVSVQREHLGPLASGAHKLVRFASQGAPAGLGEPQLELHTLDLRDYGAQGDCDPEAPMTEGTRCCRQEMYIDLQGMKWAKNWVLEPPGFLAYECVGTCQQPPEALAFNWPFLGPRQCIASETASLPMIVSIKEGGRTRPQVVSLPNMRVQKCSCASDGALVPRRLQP
# [14] = target: Calmodulin-1 (Homo sapiens) (UniProt P0DP23); experiment: small molecules binding calmodulin-1 with EGTA – biochemical, small-molecule microarray, Cy5-labelled CALM1, profiling panel (AID 1111); details: Cy5-CALM1 binding fluorescence, higher = more signal;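 note: labelled calmodulin applied in Tris saline Tween buffer holding calcium plus EGTA and DTT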
# [15] = target: Calmodulin-1 (Homo sapiens) (UniProt P0DP23); experiment: small molecules binding Ca-loaded calmodulin-1 – biochemical, small-molecule microarray, Cy5-labelled CALM1, plus calcium, artefact control for SMM control-protein annotation, profiling panel (AID 1112); details: Cy5-CALM1 binding fluorescence, higher = more signal;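 note: score merges spot fluorescence with signal to noise from triplicate slides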
# [16] = probe aWnt5a binding to arrayed compounds – biochemical, biotinylated probe, 635/667 nm fluorescence, primary screen (AID 1113); details: small-molecule microarray, higher = more signal;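 note: score merges 667 nm fluorescence intensity with signal-to-noise per printed feature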
# [17] = probe aShh binding to arrayed compounds – biochemical, biotinylated probe, 635/667 nm fluorescence, primary screen (AID 1114); details: small-molecule microarray, higher = more signal;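 note: probe is biotin-labelled aShh protein from a stem cell growth factor screen; measures binding of labelled protein to compounds printed on the slide; score merges feature fluorescence at 667 nm with signal-to-noise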
# [18] = probe aNog binding to arrayed compounds – biochemical, biotinylated probe, 635/667 nm fluorescence, primary screen (AID 1115); details: small-molecule microarray, higher = more signal;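 note: probe is biotinylated aNog protein used at 0.15 µg/mL for 1 h at 4 C; z-score combines 667 nm fluorescence of each spot with its signal to noise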
# [19] = target: Torsin-1A-interacting protein 1 (Homo sapiens) (UniProt Q5JTV8); experiment: compound microarray binding of lysate hLAP1 – cell lysate, small-molecule microarray, COS7 lysate, 635/667 nm fluorescence, primary screen (AID 1116); details: 635 nm fluorescence, higher = more signal
# Chain of Torsin-1A-interacting protein 1 (Homo sapiens) (Q5JTV8 whole entry, looked up): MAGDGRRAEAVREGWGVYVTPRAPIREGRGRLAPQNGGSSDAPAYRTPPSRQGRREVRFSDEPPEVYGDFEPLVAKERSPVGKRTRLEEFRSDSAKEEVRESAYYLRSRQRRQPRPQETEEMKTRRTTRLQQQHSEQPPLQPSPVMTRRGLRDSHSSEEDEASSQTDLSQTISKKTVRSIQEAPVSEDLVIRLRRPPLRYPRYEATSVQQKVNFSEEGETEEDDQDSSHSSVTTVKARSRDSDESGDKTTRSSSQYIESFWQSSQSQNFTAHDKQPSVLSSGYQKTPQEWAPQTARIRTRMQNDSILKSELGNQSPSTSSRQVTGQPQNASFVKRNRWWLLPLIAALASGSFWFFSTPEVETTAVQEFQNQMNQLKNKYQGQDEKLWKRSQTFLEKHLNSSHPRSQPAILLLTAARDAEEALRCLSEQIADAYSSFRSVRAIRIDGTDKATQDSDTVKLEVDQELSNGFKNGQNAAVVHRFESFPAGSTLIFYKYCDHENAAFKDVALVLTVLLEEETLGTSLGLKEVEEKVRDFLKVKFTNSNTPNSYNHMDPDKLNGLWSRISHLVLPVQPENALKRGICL
# [20] = target: Alpha-bungarotoxin (Bungarus multicinctus) (UniProt P60615); experiment: compounds binding labelled alpha-BTX control protein – biochemical, small-molecule microarray, Alexa647 label, 635/667 nm fluorescence, artefact control for SMM control protein annotation, profiling panel (AID 1117); details: alpha-BTX-A647 binding fluorescence, higher = more signal
# Chain of Alpha-bungarotoxin (Bungarus multicinctus) (P60615 whole entry, looked up): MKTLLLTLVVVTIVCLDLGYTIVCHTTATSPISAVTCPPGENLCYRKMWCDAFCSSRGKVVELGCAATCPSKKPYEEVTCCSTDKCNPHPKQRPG
Structure (SMILES),composite z-score [1],composite z-score [2],composite z-score [3],z-score [4],composite z-score [5],composite z-score [6],composite z-score [7],composite z-score [8],composite z-score [9],composite z-score [10],composite z-score [11],z-score [12],composite z-score [13],composite z-score [14],composite z-score [15],composite z-score [16],composite z-score [17],composite z-score [18],composite z-score [19],composite z-score [20]
CC(C)NC(=O)[C@@]1(C)c2ccccc2C(=O)N(C(C)C)[C@H]1c1ccc(CO)cc1,1.58,-0.123,0.925,0.0862 (inactive),-1.09,-0.643,-1.68,-0.673,-1.81,-1.53,-0.609,-0.593,-3.05,-0.614,-0.0732,-0.296,-0.154,-0.435,-1.97,-0.43
COCCCNC(=O)[C@@H]1c2ccccc2C(=O)N(Cc2ccccc2C(F)(F)F)[C@H]1c1ccc(CO)cc1,1.58,0.484,0.879,0.354 (inactive),-0.0537,0.575,-0.222,-0.582,-0.595,0.923,0.367,-0.469,-0.431,-0.119,0.423,-0.152,-0.266,0.265,0.612,-0.295
C[C@]1(C(=O)O)c2ccccc2C(=O)N(Cc2ccccc2)[C@H]1c1ccc(CO)cc1,1.51,0.44,1.11,-0.602 (inactive),-1.97,-1.83,-1.63,-1.38,-1.64,0.463,-0.633,-0.413,-2.19,0.139,1.2,-0.204,-0.291,0.562,-0.0514,-1.04
COc1ccc(C(O)C2C=CC3C(=O)N(c4ccccc4)C(=O)C3N2Nc2ccc(C#N)cc2)c2ccccc12 (stereo not given),1.2,0.585,0.917,1.8 (inactive),0.581,0.811,-0.0239,0.733,0.138,0.675,0.596,-0.46,-0.199,2.63,1.07,0.0388,-0.0709,1.45,1.83,1.68
CC(C)CN1C(=O)[C@@]2(Cc3ccccc31)c1ccccc1C(=O)N(Cc1ccccc1C(F)(F)F)[C@H]2c1ccc(CO)cc1,0.957,-0.0363,0.223,-0.596 (inactive),-0.621,-1.59,-0.478,-0.676,-1.05,0.731,-1.57,0.186,-0.584,-0.566,-0.815,-0.2,-0.138,-0.303,-1.07,0.14
[N-]=[N+]=NCc1ccccc1C[C@@]1(C(=O)N2CCCCC2)N=C(c2ccc(OCCCO)cc2)O[C@@H]1c1ccccc1N=[N+]=[N-],0.679,0.885,0.689,-0.428 (inactive),0.128,0.293,0.13,-0.16,-0.276,1.19,1.37,-1.04,-0.0573,1.43,0.795,-0.392,-0.284,-0.919,0.209,0.809
CC(C)N1CC=CC23O[C@@H]4C=CCCOC(=O)C4[C@H]2C(=O)N(CCO)[C@@H]3C1=O (stereo not given in full),0.154,-0.377,-0.0034,-1.22 (inactive),0.107,-0.504,-0.458,-0.762,-0.155,-0.101,-0.478,0.516,-0.289,-0.343,-0.348,-0.224,-0.282,-0.0852,-0.494,-0.048
C=C(C(=O)CC[C@H](OC(=O)c1cccnc1)c1cccc(OCCO)c1)C(C)C,1.24,-0.061,0.125,1.76 (inactive),-0.64,-0.418,-0.792,-1.05,-0.878,1.16,0.074,-3.63,-0.507,-1.21,-1.58,-0.124,0.0952,0.151,0.307,-0.0234
O=C(CS)NCCCCCCNC(=O)[C@H]1C[C@H]2C(=O)N[C@@H](Cc3ccccc3)C(=O)N2[C@H]1c1cccc(OCCO)c1,1.62,-0.0581,0.232,0.479 (inactive),1.51,1.25,1.39,1.52,1.34,0.68,1.37,-0.963,1.23,1.79,0.0164,0.0066,0.676,0.897,1.38,2.44
COC(=O)C1(Cc2ccccc2)C=C2C(=C(c3ccccc3)C(=O)C2C)CN1 (stereo not given),-0.208,1.88,1.39,0.388 (inactive),1.03,-0.731,-0.544,-0.147,-0.89,1.69,-0.964,-1.53,-0.871,0.648,1.18,1.11,2.71,1.05,1.22,0.0329
COc1cc(CO)cc(I)c1O[C@H]1C=C(C(=O)NCCO)C[C@@H](N(Cc2ccc(F)cc2)C(=O)C2CCCO2)[C@@H]1O (stereo not given in full),0.0885,-0.139,-0.697,-0.0727 (inactive),0.182,0.1,0.346,0.203,0.208,0.676,-0.284,0.561,0.407,-0.0131,-0.402,-0.124,-0.338,-0.0312,-0.0829,0.988
C=CC1c2cc(O)c(OC)cc2CCN1Cc1sc2ccccc2c1Cl (stereo not given),1.29,0.284,1.25,-1.4 (inactive),0.504,0.112,-0.163,0.847,0.153,1.55,1.38,-1.78,0.0792,0.248,0.237,-0.107,0.0796,-0.0132,0.47,1.47
CC(C)CCC[C@@H](C)[C@H]1CC[C@@]2(C)C3=C(CC[C@]12C)[C@@]1(C)CC[C@H](OC(=O)c2ccc(Br)cc2)C(C)(C)C1CC3 (stereo not given in full),0.27,-0.153,-0.331,-1.13 (inactive),0.609,0.55,0.593,0.506,0.391,0.26,-0.298,0.132,0.711,0.132,-0.442,-0.157,-0.0977,-0.18,0.162,0.204
O=C1OCCC=C[C@H]2OC34C=CCN(c5ccc(Cl)cc5)C(=O)[C@H]3N(CCCCCO)C(=O)[C@@H]4C12 (stereo not given in full),1.87,-0.0263,0.255,-0.443 (inactive),-0.315,0.0788,-0.935,-0.713,-0.172,0.883,-0.357,0.312,-0.639,-0.262,-0.137,-0.0512,-0.0769,0.496,0.681,-0.702
COc1ccccc1CN1C(=O)c2ccccc2[C@@H](C(=O)NC(C)C)[C@@H]1c1ccc(CO)cc1,0.567,0.711,0.756,0.011 (inactive),1.33,1.23,0.754,1.24,0.673,0.93,0.636,-0.861,0.4,0.301,-0.508,0.236,0.14,-0.637,0.902,1.06
CCOC(=CC(=O)OC)CC(O)c1cccc(Cl)c1 (stereo not given),0.971,-0.132,0.445,-1.02 (inactive),-0.617,0.982,-0.779,-0.151,-1.3,-0.297,1.11,-2.17,-0.796,-0.265,0.486,-0.0685,-0.156,-0.527,1.36,-0.259
